# Test results from PubChem BioAssay.
# A number with no mark means an inactive call. The source made the active and inactive calls. Cut-off read from the data, not from the text of the source: active = inhibition above about 25%; inactive = the rest.
# Experiment: repression of VP16-driven luciferase reporter – cell-based, luminescence, high throughput, counter-screen for SRC1 inhibitor project (AID 588824)
# Details: cell-based VP16 transactivation luciferase luminescence; at 3.6 µM; active compounds read high
row,SMILES,inhibition
1,Cc1ccc(C(=O)CSc2cnc3ccccc3n2)cc1C,-68.1%
2,Cn1c(=O)c2c(nc(Oc3ccc4ccccc4c3)n2C)n(C)c1=O,34.7% (active)
3,CC(=O)N1CCN(c2ccc(Oc3ncnc4sccc34)cc2)CC1,16.9%
4,COc1ccc(-c2cn[nH]c2N)c(OC)c1,41.7% (active)
5,Cc1ccc(NC(=O)NC2CC(=O)N(c3ccc4c(c3)OCCO4)C2)cc1C (centres undefined),20.9%
6,Cc1cc(=O)[nH]c(Nc2cccc(C(F)(F)F)c2)n1,27% (active)
7,CC1CCN(Cc2c(C(=O)N/N=C/c3cc(Br)ccc3O)nnn2-c2nonc2N)CC1,81.9% (active)
8,CC(=O)c1cccc(NC(=O)Nc2cccnc2)c1,33.6% (active)
9,O=C(CCSc1nc2ccccc2s1)N/N=C/c1c(O)ccc2ccccc12,32% (active)
10,N=c1c2c(-c3ccccc3)c(-c3ccccc3)n(Cc3ccco3)c2ncn1CCCn1ccnc1,57.4% (active)
11,COc1cc(Cl)cc(/C=N\NC(=O)c2ccc3c(c2)OCO3)c1O,33.6% (active)
12,O=C(N/N=C/c1sc(N2CCOCC2)nc1-c1ccccc1)c1cccc(S(=O)(=O)N2CCCC2)c1,72% (active)
13,Cc1ccc(N=c2c([N+](=O)[O-])nn(-c3ccc4c(c3)OCCO4)n2O)cc1F,-9.63%
14,O=C(c1ccncc1)N(Cc1cc2ccccc2[nH]c1=O)C1CCCCC1,23.1%
15,COc1ccc(Cl)cc1Nc1nc(-c2sc(NC(=O)C(C)(C)C)nc2C)cs1,39.8% (active)
16,O=C(/C=C/c1ccc(OCCCF)cc1)Nc1ccnc(-c2cccnc2)n1,15.8%
17,CCCS(=O)(=O)Nc1ccc(Nc2c3ccccc3nc3ccccc23)c(OC)c1,2.6%
18,CC(C)(C)n1ncc2c(=O)n(CC(=O)OCc3ccccc3)cnc21,-23.3%
19,C[n+]1c2n(c3ccccc31)N=C(c1ccc(Br)cc1)CS2,30.4% (active)
20,CN(C(=O)COC(=O)/C=C/c1cccc([N+](=O)[O-])c1)C1CCS(=O)(=O)C1 (centres undefined),29.5% (active)

row,SMILES,inhibition
1,Cc1ccc(C)c(NC(=O)c2ccccc2NS(=O)(=O)c2cc([N+](=O)[O-])ccc2C)c1,22%
2,CC(C)CC(=O)/C(=C\c1ccc(Cl)cc1Cl)n1cncn1,55.6% (active)
3,CC(=O)c1ccc(Nc2ncnc3ccc(Br)cc23)cc1,37.8% (active)
4,O=C(Nc1ccc([N+](=O)[O-])cc1)Nc1ccc(OC(F)F)c(Cl)c1,39.7% (active)
5,CC(C)c1ccc(-c2nnn(CCC(=O)O)n2)cc1,37.5% (active)
6,COC(=O)c1c(C)oc2ccc(N(C(=O)c3ccncc3)S(=O)(=O)c3ccc(C)cc3C)cc12,27.3% (active)
7,CCC(=O)Nc1cc2nn(-c3ccc(C)cc3)nc2cc1C,-68%
8,CC(=O)NC(c1ccccc1)c1cc(Cl)c2cccnc2c1O (centres undefined),27% (active)
9,Cn1c(/C(C#N)=C/c2ccc(-c3ccc(S(N)(=O)=O)cc3)o2)nc2ccccc21,28.9% (active)
10,CCCCC(=O)OCC(=O)C1(O)Cc2c(O)c3c(c(O)c2C(OC2CC(NC(=O)C(F)(F)F)C(O)C(C)O2)C1)C(=O)c1c(OC)cccc1C3=O (centres undefined),16.3%
11,CC(O)CC(C(=O)NNc1ccccc1)C(=O)NNc1ccccc1 (centres undefined),13.1%
12,CCOc1cc(/C=C2\CN(C)C/C(=C\c3ccc(O)c(OCC)c3)C2=O)ccc1O,75.6% (active)
13,CC(C)(C)c1nnc(N/N=C/c2cc(Br)ccc2O)n(N)c1=O,63% (active)
14,CC(C)n1c(-c2cccnc2)nc2cnccc21,18.9%
15,OCCN1CCN(C(=S)c2ccc(-c3ccccc3)cc2)CC1,6.4%
16,O=C1C(F)=CC(COC(c2ccccc2)(c2ccccc2)c2ccccc2)OC1n1cc(F)c(=O)[nH]c1=O (centres undefined),62.1% (active)
17,Cc1c(-c2ccccc2)oc2c(C(=O)N3CCN(c4ccc([N+](=O)[O-])cc4)CC3)cccc2c1=O,27.3% (active)
18,Clc1ccc(-c2csc3ncnc(NCCN4CCOCC4)c23)cc1,31.8% (active)
19,COc1ccc(-c2cn[nH]c2C)cc1OC,10.7%
